# Only some compounds are listed: those with a hit (about 18% of all), similar ones and a draw of the others.
# VDR inhibitor = Inhibitors of the vitamin D receptor (VDR): qHTS; VDR-SRC2-3 peptide fluorescence polarization, 2 h; actives 0.93% (n = 400,000); Potency, µM, inactives show max response, negative = inhibition, most hits filed as inhibitors
#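 Two reagent solutions held at 4 deg C in the dark were dispensed, compounds pinned at 23 nl, and the mixture incubated 2 h at room temperature. Read-out: fluorescence polarization of VDR–SRC2-3 peptide binding.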
# TDP1 inh = qHTS Assay for Inhibitors of Tyrosyl-DNA Phosphodiesterase (TDP1) | actives 0.28% (n = 350,000) | AID 485290, 2010 | Tyrosyl-DNA phosphodiesterase 1 (Homo sapiens), Q9NUW8 | Potency, µM (highest dose often 130 µM), inactives show at the highest dose activity change, negative = inhibition, actives largely listed as inhibitors | recombinant TDP1, AlphaScreen DNA substrate cleavage; also: nearly all actives have a fitted effect of over 40% in size
# Target sequence (Q9NUW8 whole entry, looked up): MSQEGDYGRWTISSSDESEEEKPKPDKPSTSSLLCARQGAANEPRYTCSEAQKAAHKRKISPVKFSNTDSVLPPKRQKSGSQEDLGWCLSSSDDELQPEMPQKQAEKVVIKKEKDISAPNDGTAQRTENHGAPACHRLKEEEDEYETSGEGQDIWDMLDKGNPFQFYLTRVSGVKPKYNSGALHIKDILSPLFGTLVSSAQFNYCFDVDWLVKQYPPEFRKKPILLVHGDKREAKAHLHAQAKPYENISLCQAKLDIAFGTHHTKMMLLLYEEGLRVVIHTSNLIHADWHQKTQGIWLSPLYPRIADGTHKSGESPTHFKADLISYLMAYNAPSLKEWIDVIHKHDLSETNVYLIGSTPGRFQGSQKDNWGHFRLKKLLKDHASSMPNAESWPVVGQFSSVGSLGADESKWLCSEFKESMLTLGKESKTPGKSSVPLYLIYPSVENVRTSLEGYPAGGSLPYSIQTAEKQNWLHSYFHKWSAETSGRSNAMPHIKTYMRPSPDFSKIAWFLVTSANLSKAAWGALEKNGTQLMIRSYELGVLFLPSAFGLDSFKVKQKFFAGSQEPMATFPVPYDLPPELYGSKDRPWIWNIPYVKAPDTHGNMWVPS
#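 Steps: enzyme plus compound, 15 min RT; add biotin/phosphotyrosine-FITC oligonucleotide (15 nM final), react 5 min; add donor/acceptor beads (10 ug/ml final), 10 min; read AlphaScreen. Tdp1 at 1 nM final.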
# TDP1 cell CPT = qHTS for Inhibitors of human tyrosyl-DNA phosphodiesterase 1 (TDP1): qHTS in cells in presence of CPT; Potency, µM (highest dose often 46.2 µM), without a hit: at the top dose activity change, negative = growth inhibition, usual class: inhibitors; AID 686979, 2013; chicken DT40 Tdp1-/-;hTDP1 cells + 20 nM CPT, ATP luminescence, 48 h; actives 12% (n = 420,000); also: nearly all actives have a fitted effect of over 55% in size
#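 Cell growth measured by CellTiter-Glo luminescence after a minimum 48 h, 37 C compound exposure with 20 nM CPT in Tdp1-knockout DT40 cells stably expressing hTDP1, seeded 400/well; qHTS titration format.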
# TDP1 cell noCPT = qHTS for Inhibitors of human tyrosyl-DNA phosphodiesterase 1 (TDP1): qHTS in cells in absence of CPT. DT40 Tdp1-/- hTDP1 cells, no CPT, ATP luminescence, 48 h. Potency, µM (doses to about 46.2 µM), for the others: at the highest dose activity change, negative = growth inhibition, most hits filed as inhibitors. actives 15% (n = 420,000). AID 686978, 2013; also: nearly all actives have a fitted effect of over 55% in size
#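 Chicken DT40 Tdp1-/- cells stably complemented with human TDP1 were seeded at 400 cells/well with DMSO in place of 20 nM camptothecin. After compound pinning, cells grew at least 48 hr at 37 °C; viability read by CellTiter-Glo luminescence.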
# GCN5L2 inh = qHTS Assay for Inhibitors of GCN5L2 | actives 0.21% (n = 390,000) | GCN5L2 HAT assay, ThioGlo1 CoA-SH fluorescence | Potency, µM (titrated, usually from 58.9 µM), for inactives: at the top dose activity change, negative = inhibition, most hits filed as inhibitors | AID 504327, 2011 | Histone acetyltransferase KAT2A (Homo sapiens), Q92830
#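 ThioGlo1-coupled HAT assay: 20nM GCN5L2, 70uM acetyl-CoA, 75uM H3(1-25) peptide, pH 7.5. Fluorescence read at 340/540nm at start and after 20 min at room temperature.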
# PLK1 PBD block = qHTS for Inhibitors of PLK1-PDB (polo-like kinase 1 - polo-box domain): Primary Screen; Plk1 PBD binding of FITC phosphopeptide, fluorescence polarization; Potency, µM, inactives show max response, negative = inhibition, most hits filed as inhibitors; actives 2.8% (n = 360,000); AID 720504, 2013; also: series mostly up to about 57 µM; nearly all actives have a fitted effect of over 65% in size
# The depositor's hits bear a star; ? = inconclusive; / = not tested or not shown; [ ] = dose if it differs, or a comment. Calls follow the shape of the dose curve; as a rule, active = well fitted curve in the direction sought with a large enough effect; inconclusive = small, poorly fitted or top-dose-only effect, or another doubt; inactive = no such curve, though single readings can be large; an effect the other way counts as inactive or inconclusive. % is scaled to controls: 0 for no effect and ±100 for the full control effect; potency is read from the fitted curve at half-maximal effect.
SMILES,VDR inhibitor,TDP1 inh,TDP1 cell CPT,TDP1 cell noCPT,GCN5L2 inh,PLK1 PBD block
O=C(Cn1c(=O)oc2cc(S(=O)(=O)N3CCCCC3)ccc21)Nc1cccc(Cl)c1,-8%,-1%,8.2µM*,9.2µM*,-26%,/
CCOc1ccccc1CNS(=O)(=O)c1ccc(-c2cnc(C3CC3)o2)cc1,0%,4%,0.82µM*,0.65µM*,-22%,-6%
O=C(CSCc1ccccc1)N/N=C/c1cc2c(cc1Br)OCO2,-27%,5%,-74%,18µM*,-1%,1%
O=C(NCC(c1cccs1)N1CCOCC1)c1cc(-c2ccc(F)cc2)nc2ccccc12 (stereo not given),-11%,4%,?,16µM*,-16%,-9%
COCCn1c(N)c(N(Cc2ccccc2)C(=O)C(C)Oc2ccc(Br)cc2)c(=O)[nH]c1=O (stereo not given),/,/,-1%,?,/,-2%
COc1ccccc1CCNC(=O)c1ccc(-c2nc(CSc3ccc(C)cc3)c(C)o2)cc1,2%,0%,16µM*,8.2µM*,-4%,/
O=C(NC(=C(Cl)Cl)S(=O)(=O)c1ccc(Cl)cc1)c1ccccc1,4%,0%,6.5µM*,9.2µM*,1%,?
Cc1ccc(C(=O)NCCNC(=O)c2ccco2)cn1,16%,-10%,2%,7%,2%,-5%
COC(=O)c1ccc(C(/C=C/[C@@H](C)C(=O)NCc2ccc(OC)c(O)c2)NC(=O)OCc2ccccc2)cc1 (stereo not given in full),/,13%,/,/,/,/
C=CCN1C(=O)C2C(C(=O)NC3CCCC3)C3C=CC2(O3)C1C(=O)NC1CCCC1 (stereo not given),-3%,7%,-1%,17%,0%,-2%
O=C(NCc1ccncc1)c1cnn(-c2ncc3c(n2)-c2ccccc2CC3)c1C1CC1,/,/,10%,-8%,/,/
CCN(CC)C(=O)[C@H]1C[C@H](CC(=O)NCCN2CCOCC2)C(=O)N2CCc3c([nH]c4cc(CCC(=O)N(C)C)ccc34)[C@]12C,0%,1%[56.1 µM],0%,-6%,0%,-11%
Cc1cccc(C)c1NC(=O)CN(CC(=O)O)CC(=O)O,5%,10%,-6%,-3%,7%,/
CC(CC(c1ccccc1)N1CCc2ccccc2C1)=NO (stereo not given),/,/,?,18µM*,/,-4%
COc1cccc(NC(=S)N(CCc2c(C)[nH]c3ccccc23)Cc2cccs2)c1,1%,9%,?,16µM*,-4%,-1%
O=C1CCCN1c1ccc(S(=O)(=O)NCc2ccc(F)cc2)cc1,15%,2%,21µM*,?,-4%,8%
COc1ccc(C)cc1-n1c(SCC(=O)Nc2cccc(C(=O)O)c2)nc2ccccc2c1=O,-3%,2%,4%,0%,-5%,1%
COc1ccccc1CNC(=O)C/C(C)=N/NC(=O)COc1ccc(C)cc1Br,-15%,4%,12µM*,12µM*,2%,-5%
C[C@H]1CN([C@@H](C)CO)C(=O)CCCn2nncc2CO[C@H]1CN(C)C(=O)C1CCCCC1,/,/,?,?,/,-6%
COc1ccc(CCNC(=O)CCc2cc(OC)c(OC)c(OC)c2)cc1OC,10%,/,24%,2%,4%,-1%
CCc1ccc(-c2nn(CC(=O)NC3CCCCC3)c3c2cnc2ccc(OC)cc23)cc1,15%,5%,5.8µM*,5.8µM*,-16%,/
CN(CC(=O)NC(=O)NCc1ccccc1)Cc1ccc(Cl)c(Cl)c1,-6%,4%,21µM*,29µM*,-9%,-10%
CC1(C)Oc2cc3oc(-c4cc(O)cc(O)c4)cc3cc2CC1O (stereo not given),-17%,/,21µM*,?,/,-4%
CCCc1nc2ccc(Br)cn2c1Cc1cccc(Cl)c1,/,/,6.5µM*,4.6µM*,/,-6%
CCOC(=O)N1C2=NC(C(=O)OC)=C(C(=O)OC)[C@@H]3N(Cc4ccccc4)c4ccccc4[C@]23C[C@H]1C(=O)OC,-21%,7%[12.3 µM],18µM*,?,/,-1%
SMILES,VDR inhibitor,TDP1 inh,TDP1 cell CPT,TDP1 cell noCPT,GCN5L2 inh,PLK1 PBD block
Cc1ccc(C(=O)CCNc2ccccc2)o1,7%,6%,?,8.2µM*,/,-2%
CC(C)OCCCNC(=O)C1CCN(S(=O)(=O)N2CCCC2)CC1,-2%,5%,-8%,-3%,2%,?
CN(C)c1ccc(C(=O)C(=O)c2ccccc2)cc1,10%,/,-4%,12%,-13%,-1%
Fc1ccc(-c2[nH]ncc2CN2CCN(c3ccc(F)cc3)CC2)cc1,-3%,2%,-26%,?,0%,5%
O=C(CSc1nnc(-c2c[nH]c3ccccc23)o1)N(Cc1ccccc1)c1ccc(F)cc1,10%,5%[56.1 µM],?,?,-11%,-6%
COCCn1c(=N)c(S(=O)(=O)c2ccc(Br)cc2)cc2c(=O)n3ccccc3nc21,-2%,4%,?,21µM*,-2%,0%
COC(=O)c1ccc2c(c1)N(Cc1cc(C)ccc1C)C(=O)c1ccccc1S2(=O)=O,5%,9%,?,?,-5%,/
CC(O)CNC(=O)C(=O)Nc1c2c(nn1-c1ccc(Cl)cc1)CSC2 (stereo not given),8%,5%,0%,-2%,-11%,/
Cc1nc2c(c(C)c1CCC(=O)Nc1cccc(C(F)(F)F)c1)c(=O)n(C)c(=O)n2C,-9%,0%,?,16µM*,2%,/
CCc1nnc2c(Nc3ccc(N(CC)CC)cc3C)nc3ccccc3n12,-3%,6%,18µM*,18µM*,-14%,/
Fc1ccccc1-c1nc(NCC2CC2)nc2ccsc12,/,/,?,?,/,-3%
CCCCN(CC)C(=O)C1CCCN(c2ncnc3c2nc2n3CCCCC2)C1 (stereo not given),7%,2%,?,21µM*,-11%,/
CCOc1c(Cl)cc(/C=C/C(=O)N(CC)CC(=O)NCc2cccs2)cc1OC,-12%,/,?,?,-4%,2%
O=c1c2ccccc2ncn1C1CCCCC1,-8%,2%,-2%,0%,/,-1%
CC1Cc2cc(/C(O)=C3/C(=O)C(=O)N(CCCn4ccnc4)C3c3cccc([N+](=O)[O-])c3)ccc2O1 (stereo not given),-1%,5%,-1%,1%,-5%,-14%
Cc1nc2cncnc2n(-c2ccccc2)c1=O,-27%,/,2%,-26%,-7%,/
COc1cccc(N2CCN(c3ncnc4c3[nH]c3ccccc34)CC2C)c1 (stereo not given),/,14%[56.1 µM],/,/,-3%,/
CC(=O)Nc1cccc(-c2csc(C(C)(NC(C)=O)c3ccccc3)n2)c1 (stereo not given),/,/,26µM*,?,/,-10%

# Compound activity as filed in PubChem.
